PubChem BioAssay (Tox21)
Inconclusive results are not listed. Calls of active or inactive are those of the source. Unless noted, the call rests on the fitted dose curve; in most records, active means well fitted curve in the direction sought with a large enough effect in the repeat runs; inconclusive means weak or mixed curves; inactive means no such curve, though single readings can be large; an effect the other way counts as inactive or inconclusive.

Columns and labels:
[1] = qHTS assay to identify small molecule antagonists of the glucocorticoid receptor (GR) signaling pathway - cell viability counter screen (AID 720693); further: nearly all actives have a fitted effect of over 55% in size
[2] = qHTS assay for identifying genotoxic compounds that show differential cytotoxicity against isogenic chicken DT40 cell lines with known DNA damage response pathways - wild type cell line (AID 743012); further: nearly all actives have a fitted effect of over 60% in size; further: potency means the concentration at half of the fitted maximal effect
Summary of the method: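 Quantitative HTS on parental DT40 cells: 40 h compound treatment at 37 C/5% CO2, with viability then determined by CellTiter-Glo luminescence. Values serve as the DNA repair-proficient reference for differential cytotoxicity.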

[3] = qHTS assay for identifying genotoxic compounds that show differential cytotoxicity against isogenic chicken DT40 cell lines with known DNA damage response pathways - Rad54/Ku70 mutant cell line (AID 743015); further: nearly all actives have a fitted effect of over 60% in size; further: potency means the concentration at half of the fitted maximal effect
[4] = qHTS assay to identify small molecule antagonists of the androgen receptor (AR) signaling pathway - cell viability counter screen (AID 743033; further: nearly all actives have a fitted effect of over 45% in size)
[5] = target: Androgen receptor (Homo sapiens) (UniProt P10275); assay: qHTS assay to identify small molecule agonists of the androgen receptor (AR) signaling pathway using the MDA cell line (AID 743040; further: nearly all actives have a fitted effect of over 20% in size)
Sequence of Androgen receptor (Homo sapiens) (P10275 whole entry, looked up): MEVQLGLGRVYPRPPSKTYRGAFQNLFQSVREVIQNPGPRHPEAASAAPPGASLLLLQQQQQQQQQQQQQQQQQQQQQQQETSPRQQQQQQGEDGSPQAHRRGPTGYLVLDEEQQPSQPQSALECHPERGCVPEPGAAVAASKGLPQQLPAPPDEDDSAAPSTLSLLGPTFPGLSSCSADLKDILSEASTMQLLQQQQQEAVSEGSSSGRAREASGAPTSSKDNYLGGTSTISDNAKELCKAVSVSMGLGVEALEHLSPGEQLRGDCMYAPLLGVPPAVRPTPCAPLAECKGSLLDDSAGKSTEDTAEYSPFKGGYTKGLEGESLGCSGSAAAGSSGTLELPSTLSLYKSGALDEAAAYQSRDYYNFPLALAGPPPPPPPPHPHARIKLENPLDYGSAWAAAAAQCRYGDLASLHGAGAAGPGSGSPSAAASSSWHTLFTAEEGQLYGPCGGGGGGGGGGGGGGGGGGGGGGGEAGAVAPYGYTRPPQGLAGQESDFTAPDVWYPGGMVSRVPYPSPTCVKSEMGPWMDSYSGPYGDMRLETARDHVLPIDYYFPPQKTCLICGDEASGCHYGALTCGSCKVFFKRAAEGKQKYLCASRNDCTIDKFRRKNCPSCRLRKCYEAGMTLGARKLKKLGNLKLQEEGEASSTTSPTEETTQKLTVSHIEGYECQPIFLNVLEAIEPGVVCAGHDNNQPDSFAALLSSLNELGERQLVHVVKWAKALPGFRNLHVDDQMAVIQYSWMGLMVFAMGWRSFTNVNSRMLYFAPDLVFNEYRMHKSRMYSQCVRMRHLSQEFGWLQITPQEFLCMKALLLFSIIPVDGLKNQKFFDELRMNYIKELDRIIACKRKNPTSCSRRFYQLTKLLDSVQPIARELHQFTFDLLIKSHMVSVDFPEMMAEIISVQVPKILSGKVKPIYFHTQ
Summary of the method: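 MDA-kb2 breast carcinoma cells carrying MMTV-luciferase (responsive to AR and GR), plated 5 h then treated 16 h with compounds at 37C, 0% CO2. Read-out was ONE-Glo luminescence after 30 min at room temperature.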

[6] = target: Androgen receptor (Homo sapiens) (UniProt P10275); assay: qHTS assay to identify small molecule antagonists of the androgen receptor (AR) signaling pathway using the MDA cell line (AID 743042; further: nearly all actives have a fitted effect of over 55% in size)
Summary of the method: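 MDA-kb2 breast carcinoma cells carrying MMTV-luciferase (AR/GR responsive) were co-treated with compounds and the agonist R1881 for 16 h at 37C. Inhibition read as ONE-Glo luminescence; CellTiter-Fluor fluorescence measured in parallel for cytotoxicity.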

[7] = qHTS assay to identify small molecule antagonists of the androgen receptor (AR) signaling pathway using the MDA cell line - cell viability counter screen (AID 743041; further: nearly all actives have a fitted effect of over 45% in size)
Summary of the method: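 MDA-kb2 AR-luc cells (MMTV-luciferase, AR/GR responsive) treated with compounds plus R1881 agonist for 16 h at 37C. CellTiter-Fluor added at 15.5 h; fluorescence read after 30 min in the same wells.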

[8] = qHTS assay for identifying genotoxic compounds that show differential cytotoxicity against isogenic chicken DT40 cell lines with known DNA damage response pathways - Rev3 mutant cell line (AID 743014); further: nearly all actives have a fitted effect of over 55% in size; further: potency means the concentration at half of the fitted maximal effect
[9] = target: Androgen receptor (Homo sapiens) (UniProt P10275); assay: qHTS assay to identify small molecule agonists of the androgen receptor (AR) signaling pathway (AID 743036; active means well fitted activation curve with a large enough effect in the signal ratio in the repeat runs, with a control signal flat, not every such curve was filed as active; the % refers to the signal ratio)
Summary of the method: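 HEK293 cells stably carrying a UAS-driven beta-lactamase reporter (GeneBLAzer AR-UAS-bla-GripTite) were plated at 2,000 cells/well, rested 4 h at 37C, then exposed to compounds in DMSO for 16 h. LiveBLAzer B/G FRET substrate was added for 2 h at room temperature; fluorescence read.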

[10] = target: Androgen receptor (Homo sapiens) (UniProt P10275); assay: qHTS assay to identify small molecule antagonists of the androgen receptor (AR) signaling pathway (AID 743035; active means well fitted inhibition curve with a large enough effect in the signal ratio in the repeat runs, not every such curve was filed as active; the % refers to the signal ratio; further: potency means the concentration at half of the fitted maximal effect)
Summary of the method: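 Cell line: GeneBLAzer AR-UAS-bla GripTite (HEK293). Stimulus: R1881 added after compound. Exposure: 16 h, 37C, 5% CO2. Readout: LiveBLAzer B/G FRET fluorescence after 2 h at room temperature.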

Measured: Potency

CNC(=O)N(C)c1nc2ccccc2s1
inactive: [1] | [2] | [3] | [4] | [5] | [6]

CCC(C)n1c(=O)[nH]c(C)c(Br)c1=O (stereo not given)
inactive: [1] | [2] | [3] | [7]

NC1=NC(=O)C(c2ccccc2)O1 (stereo not given)
inactive: [1] | [2] | [3] | [4] | [7]

O=C1OC(=O)C2C1C1(Cl)C(Cl)=C(Cl)C2(Cl)C1(Cl)Cl (stereo not given)
inactive: [1] | [8] | [3] | [4]

CC(C)(C)OC(=O)c1ncn2c1[C@@H]1CCCN1C(=O)c1c(Br)cccc1-2
inactive: [1] | [4] | [7]
active: [2] 26.6 µM

Nc1c(Br)cc([N+](=O)[O-])cc1[N+](=O)[O-]
inactive: [1] | [2] | [4] | [5] | [6]

CC(C1CC1)C(O)(Cn1cncn1)c1ccc(Cl)cc1 (stereo not given)
inactive: [1] | [4] | [7]
active: [2] 48.3 µM

Nc1cnn(-c2ccccc2)c(=O)c1Cl
inactive: [1] | [2] | [3]

Cc1cc(C)c(C(=O)P(=O)(C(=O)c2c(C)cc(C)cc2C)c2ccccc2)c(C)c1
inactive: [1] | [2] | [3] | [4] | [7]

C#CCN1C(=O)COc2cc(F)c(N3C(=O)C4=C(CCCC4)C3=O)cc21
inactive: [1] | [4] | [9] | [5] | [7]
active: [2] 61.1 µM

COc1ccc2c(c1OC)CN1CCc3cc4c(cc3C1C2)OCO4 (stereo not given)
active: [2] 11.4 µM
not listed: [3] | [8] | [10]
inactive: all other assays above

CCCSC(=O)Cl
inactive: [1] | [8]

CN1C[C@@H](NS(=O)(=O)N(C)C)C[C@@H]2c3cccc4c3c(cn4C)C[C@H]21
active: [2] 21.1 µM
inactive: [1] | [7]

COc1cccc(C(=O)NN(C(=O)c2cc(C)cc(C)c2)C(C)(C)C)c1C
inactive: [1] | [4]
active: [8] 68.6 µM | [3] 61.1 µM

CN1C(=S)CN=C(c2ccccc2)c2cc(Cl)ccc21
inactive: [1] | [4]
active: [2] 23.7 µM | [3] 29.8 µM

CC(N)=S
inactive: [1] | [8] | [3] | [4]

C[C@]1(O)CC[C@H]2[C@@H]3CCC4=CC(=O)CC[C@]4(C)[C@@]3(F)[C@@H](O)C[C@@]21C
inactive: [1] | [8] | [3] | [4]

COC(=O)COc1ccc(Cl)cc1Cl
inactive: [1] | [8] | [3] | [4]

O=C(N[C@H]1CN2CCC1CC2)c1cc2ccoc2cn1
not listed: [3] | [7] | [8]
inactive: all other assays above

C1CCC(C2CCCCC2)CC1
active: [8] 54.5 µM | [3] 54.5 µM
inactive: [1] | [4]

CCCCOP(=O)(O)OCCCC
not listed: [2]
inactive: all other assays above

CN(C)CCc1ccc(O)cc1
inactive: [1] | [8] | [3] | [7]

Cc1cccc(C#N)c1
inactive: [1] | [8] | [3] | [4] | [7]

COC(=O)c1ccccc1S(=O)(=O)NC(=O)Nc1nc(C)cc(C)n1
inactive: [1] | [8] | [3] | [7]

ClCC(Cl)Cl
inactive: [1] | [8] | [3] | [4] | [7]

COP(N)(=S)Oc1ccccc1C(=O)OC(C)C (stereo not given)
not listed: [2] | [7]
inactive: all other assays above

N#CCNCC#N
inactive: [1] | [8] | [3] | [4] | [7]

CCN(Cc1ccc(Cl)nc1)/C(=C/[N+](=O)[O-])NC
inactive: [1] | [8] | [3] | [4] | [7]

CCCSP(=O)(OCC)Oc1ccc(Br)cc1Cl (stereo not given)
active: [8] 33.3 µM | [3] 29.7 µM
inactive: [1] | [7]

COC(=O)c1c(C(F)F)nc(C(F)(F)F)c(C2=NCCS2)c1CC(C)C
active: [8] 61.1 µM | [3] 61.1 µM
not listed: [2]
inactive: all other assays above

O=C1OC(c2ccc(O)c(S(=O)(=O)O)c2)(c2ccc(O)c(S(=O)(=O)O)c2)c2c(Br)c(Br)c(Br)c(Br)c21
inactive: [1] | [8] | [3] | [7]

c1cc[c]([Hg][c]2ccccc2)cc1
active: [8] 0.243 µM | [3] 0.193 µM | [10] 43.6 µM
not listed: [2] | [7]
inactive: all other assays above

CCOc1nc(C(Cl)(Cl)Cl)ns1
inactive: [1] | [8] | [3] | [7]

CC(Cl)(Cl)[N+](=O)[O-]
not listed: [2]
inactive: all other assays above

COC(=O)C(c1ccccc1)C1CCCCN1 (stereo not given)
not listed: [2]
inactive: all other assays above

O=C(NCO)NCO
inactive: [1] | [8] | [3] | [7]

C=CC1CC=CCC1 (stereo not given)
inactive: [1] | [8] | [3] | [4] | [7]

COc1cc(C[C@@H](C)N)c(OC)cc1C
inactive: [1] | [8] | [3] | [7]

CCN(CC)C(C)C(=O)c1ccccc1 (stereo not given)
not listed: [2]
inactive: all other assays above

COc1ncc(F)c2nc(S(=O)(=O)Nc3c(F)cccc3F)nn12
not listed: [2] | [7] | [9]
inactive: all other assays above
